Compound activity from PubChem BioAssay.
This is one part of a sample in which hits are shown more often than they occur.
Tgondii IFNg: blocks Toxoplasma gondii growth in the presence of IFN-gamma | Toxoplasma gondii growth in IFN-gamma-treated host cells; active compounds read low | activity change, negative = inhibition, % (concentration not given with the values) | actives 3.8% (n = 69,000) | AID 1259416; in the data active means activity change below about -70%, passing the limit was not always enough;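 further: host cells are HeLa cells infected with Toxoplasma gondii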
The depositor's hits bear a star; i = inactive; ! = repeats disagree.

SMILES | Tgondii IFNg
CC1(C(=O)NC(c2ccncc2)c2ccc(Cl)cc2)CCCO1 (stereo not drawn) | -3
COc1cc2c(cc1OC)C(c1ccccc1Cl)N(c1ccc(C)cc1)C(=O)C2 (stereo not drawn) | -91*
CCCCOc1ccc(C(=O)NCCc2csc(-c3ccc(Cl)cc3)n2)cc1 | -49
O=S(=O)(Nc1ccccc1C1=NCCc2ccccc21)c1ccc(Cl)cc1 | -8
COc1ccc(S(=O)(=O)N(C)C[C@H]2OCCCC[C@H](C)Oc3ccc(NC(=O)Cc4ccccc4)cc3C(=O)N([C@H](C)CO)C[C@H]2C)cc1 | -48
COC(=O)c1c(NC(C)C)c2cccc(Cl)c2[nH]c1=O | 52
C=CCn1c(=O)c(C(=O)Nc2cc(C)ccc2C)c(O)c2ccccc21 | 99
COc1ccc(CNC(=O)c2nc(Nc3ccccc3)c3ccccc3n2)c(OC)c1 | -54
CCc1nc(N)c(C#N)c(-c2ccccc2)c1C | 12
CC(C)CCN1C2(CCN(C(=O)C3(C)CC3)C2)c2ccccc2S1(=O)=O (stereo not drawn) | 69
O=C(c1cc2cccnc2n(Cc2ccc(F)cc2)c1=O)N1CCCC1 | 50
CN(C)CCCNC(=O)c1ccc2ccc(N3CCN(Cc4cccnc4)CC3)n2c1 | -87*
COc1cc2nc(N3CCCN(C)CC3)nc(NC3CCN(Cc4ccccc4)CC3)c2cc1OC | -88*
C[C@@H]1CN([C@@H](C)CO)C(=O)CCCn2nncc2CO[C@@H]1CN(C)Cc1cccc(C(F)(F)F)c1 | 27
Cc1cccn2cc(C(=O)NC3C=CS(=O)(=O)C3)nc12 (stereo not drawn) | -36
Cn1c(=O)c2[nH]cnc2n(C)c1=O | 112
CCN1[C@@H]2CCN(C(=O)c3ccc[nH]3)CC[C@@H]2Oc2ccccc2S1(=O)=O | -5
Nc1ncnc2c1ncn2[C@@H]1O[C@H](C[C@@H](N)CC[C@H](N)C(=O)O)[C@@H](O)[C@H]1O | -67
CN(C)[C@H]1CCN(c2nc(C(C)(C)C)nc3c2cnn3C)C1 | -12
Cc1ccc(-c2noc(-c3c(O)c4ccccc4n(C)c3=O)n2)c(C)c1 | -8
Cc1c(Cl)cccc1NC(=O)N1CCCCC1CN1CCOCC1 (stereo not drawn) | 0
C=CCOC1CC2(CCN(C(=O)c3cnc(C)cn3)CC2)C1 | -9
COc1ccc(Nc2cc(C)nc3ccc(C)cc23)cc1 | -97*
O=C(O)c1cc(Br)cc(S(=O)(=O)NCc2ccccn2)c1 | -1
COc1ccccc1C(=O)NCCc1nc(-c2ccccc2)ncc1C(=O)N1CCOCC1 | 10
SMILES | Tgondii IFNg
O=C(Cn1c(=O)ccc2cc(S(=O)(=O)N3CCCC3)ccc21)Nc1ccc(F)cc1 | -42
CCn1cnnc1C(C)NC(=O)c1ccc2c(c1)nnn2C (stereo not drawn) | -4
COc1ccc(-c2cc(C(F)(F)F)n3nc(-c4cccs4)cc3n2)cc1 | -51
Cc1ccsc1[C@@H]1CCN(Cc2cccc3[nH]ccc23)C[C@H]1O | 1
Cc1ccnc(C(NC(=O)CCc2c(C)nn(C)c2C)C2CC2)c1 (stereo not drawn) | 0
Cc1cc(-c2ccc(-c3ccn[nH]3)cc2)cnc1-n1cnnc1 | -77*
CC(C)c1ccc(NC(=O)c2csc(Cc3c(Cl)cccc3Cl)n2)cc1 | -84*
NC(=O)C(c1ccccc1)(c1ccc(F)cc1)c1ccc(F)cc1 | 15
Cc1cc(C)nc(Nc2ccc(O)cc2)n1 | -5
CN(Cc1cc(C(C)(C)C)n[nH]1)C(=O)c1cc(=O)n(C)c(=O)n1C | -2
C[C@H](Cn1nnc2ccccc21)NC(=O)c1cc(C(C)(C)C)nn1C | 2
Cc1ccc(NC(=O)CN2C(=O)CCc3cc(S(=O)(=O)N4CCC(C)CC4)ccc32)cc1C | -99*
CCn1c(=O)c(-c2nc(-c3cccs3)no2)c(O)c2ccccc21 | 35
Cc1ccccc1-c1ccc(C2[C@@H]3CN(S(=O)(=O)Cc4ccccc4)C[C@H]2N3)cc1 (stereo partly drawn) | -77*
COCCN1CC2(CCN(S(=O)(=O)C3CC3)CC2)COc2ccccc2S1(=O)=O | 196
Cc1ccc(C(=O)NCCc2sc(-c3ccc(Cl)cc3)nc2C)cc1C | -12
CN1C(=O)CCc2cc(NS(=O)(=O)c3ccccc3C(F)(F)F)ccc21 | -12
Cc1cccc(CN(Cc2ccccc2)C(=O)CCc2ccncc2)n1 | -1
CCn1c(C2CCCN(Cc3cnccc3C(F)(F)F)C2)n[nH]c1=O (stereo not drawn) | 63
COc1cc(-c2nnc(C3CCCCC3)o2)ccc1OCc1ccccc1 | -81*
CCN1C(=O)CCc2cc(C(=O)N3CCCCC3)ccc21 | 18
Cc1cccc(OC2CCN(C(=O)CCNS(C)(=O)=O)CC2)c1 | 1
O=C(NCc1nc(-c2ccccc2)no1)c1cccc(N2CCCC2=O)c1 | 41
CCOc1ccc(-c2nc3c(s2)CN(C(=O)Nc2ccc(C)cc2C)CC3)cc1 | 98
O=C(NCc1ccco1)c1c(O)c2cccnc2n(-c2ccc(F)cc2)c1=O | -79*
SMILES | Tgondii IFNg
O=C(NC1CCNCC1)c1[nH]ncc1NC(=O)c1c(Cl)cccc1Cl | -72*
CC(C)n1c(C2CCCN(C(=O)c3ccc4c(c3)ncn4C)C2)nc2ccccc21 (stereo not drawn) | 7
Cc1cccc(-c2nnc(-c3nc(Nc4ccc(C)c(F)c4)c4ccccc4n3)o2)c1 | 52
COC1CCCC(C(=O)N2CCC3(CC2)C(=O)Nc2ccc(-c4cccc(F)c4)cc23)C1 (stereo not drawn) | 11
Cc1cccc(C(=O)NCCc2csc(-c3cccc(F)c3)n2)c1 | -75*
Cc1ccc(-c2nnc(-c3nc(NCCc4cccs4)c4ccccc4n3)o2)cc1 | -12
CCOc1ccc(C(=O)O)cc1CN(C)C | -20
CCCN(CCC)S(=O)(=O)c1ccc(C(=O)Nc2ccc(F)cc2)cc1 | -88*
CCO[C@H]1CN(S(=O)(=O)c2cccnc2)[C@H]2CCCO[C@@H]12 | -4
CC(C)NC(=O)[C@H]1CCS(=O)(=O)[C@H]2CN(C(=O)Nc3ccccc3)C[C@@H]12 | -19
CC1CCN(S(=O)(=O)c2ccc3c(c2)CCC(=O)N3CC(=O)Nc2cccc(Cl)c2)CC1 | -87*
C[C@@H]1CN([C@H](C)CO)S(=O)(=O)c2ccc(C#Cc3ccccc3F)cc2O[C@@H]1CN(C)C(=O)Cc1cccnc1 | -99*
CNC(=O)c1cc(-c2ccn[nH]2)ccc1Cl | 4
CN(C)C1CCN(Cc2ccc(C(=O)Nc3ccc4c(cnn4C)c3)cc2)C1 (stereo not drawn) | 79
O=S(=O)(c1ccc(F)cc1)N1CC2CCC1C2Oc1ccccn1 (stereo not drawn) | -67
CN1CCN(C2CCN(C(=O)Nc3cc(Oc4ccc(NC(=O)C5(C(=O)Nc6ccc(F)cc6)CC5)c(F)c4)ccn3)CC2)CC1 | -69
CC(=O)Nc1ccc(C(=O)N(C2CC2)C2(C(=O)NCc3ccccc3)CCN(C(C)=O)CC2)cc1 | -3
COc1cccc(-c2nc3c(s2)CN(S(=O)(=O)c2cccc(C)c2)CC3)c1 | -105*
COc1ccc(NC(=O)Nc2ccc(OC)c(OC3CCCC3)c2)cc1OC1CCCC1 | 139
O=C(CN1CCC(c2ccccc2)CC1)Nc1cnn(Cc2cccc(F)c2)c1 | -14
O=C(NCc1ccccc1F)c1nc(N2CCOCC2)c2ccccc2n1 | -34
